In the library only some 1.8% were active in any assay of this set; here they are far more common.
hiPSC survival – increases survival of single human iPS cells. hiPSC single-cell survival, ATPlite luminescence; 100% = ROCK inhibitor wells, 0% = DMSO. survival enhancement, % at 20 µM. 360,000 compounds, 0.044% hits; in the data active = survival enhancement above about 18%;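 also: cells exposed to compounds for 16 hours before the ATP read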
CendR NRP1 mod – alters CendR peptide binding to human NRP-1 | FAM-RPARPAR peptide binding to NRP-1, fluorescence polarization | inhibition, % at 25 µM | O14786 | 360,000 compounds, 0.85% hits;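 active = inhibition or corrected inhibition above about 18%, plus a signal ratio from 0.5 to 1.5, limit read from the data, passing the limit was not always enough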
ARNT-TACC3 inh – disruptors of human ARNT/TACC3 interaction | Q9Y6A5 | AlphaScreen His-ARNT PAS-B/GST-TACC3 binding, luminescence; TACC3 fragment carries E629A point mutation | inhibition, % at 9.99 µM | 390,000 compounds, 0.66% hits;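 active = mean inhibition of replicates at least 50% and at least half of replicates each reaching 50%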
ABCB6 inh MLPCN – human ABCB6 transporter inhibition. 360,000 compounds, 0.19% hits. Q9NP58. AID 602162. fluorescence ratio to DMSO, % at 10 µM. K562-ABCB6 porphyrin accumulation, flow cytometry, 1 h; active compounds read low;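 active = fluorescence ratio to DMSO below 75%, the collection mean minus 3 SD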;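 also: signal is porphyrin accumulated inside mitochondria; lower ratio means ABCB6 inhibition with less porphyrin fluorescence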
Target sequence (Q9NP58 whole entry, looked up): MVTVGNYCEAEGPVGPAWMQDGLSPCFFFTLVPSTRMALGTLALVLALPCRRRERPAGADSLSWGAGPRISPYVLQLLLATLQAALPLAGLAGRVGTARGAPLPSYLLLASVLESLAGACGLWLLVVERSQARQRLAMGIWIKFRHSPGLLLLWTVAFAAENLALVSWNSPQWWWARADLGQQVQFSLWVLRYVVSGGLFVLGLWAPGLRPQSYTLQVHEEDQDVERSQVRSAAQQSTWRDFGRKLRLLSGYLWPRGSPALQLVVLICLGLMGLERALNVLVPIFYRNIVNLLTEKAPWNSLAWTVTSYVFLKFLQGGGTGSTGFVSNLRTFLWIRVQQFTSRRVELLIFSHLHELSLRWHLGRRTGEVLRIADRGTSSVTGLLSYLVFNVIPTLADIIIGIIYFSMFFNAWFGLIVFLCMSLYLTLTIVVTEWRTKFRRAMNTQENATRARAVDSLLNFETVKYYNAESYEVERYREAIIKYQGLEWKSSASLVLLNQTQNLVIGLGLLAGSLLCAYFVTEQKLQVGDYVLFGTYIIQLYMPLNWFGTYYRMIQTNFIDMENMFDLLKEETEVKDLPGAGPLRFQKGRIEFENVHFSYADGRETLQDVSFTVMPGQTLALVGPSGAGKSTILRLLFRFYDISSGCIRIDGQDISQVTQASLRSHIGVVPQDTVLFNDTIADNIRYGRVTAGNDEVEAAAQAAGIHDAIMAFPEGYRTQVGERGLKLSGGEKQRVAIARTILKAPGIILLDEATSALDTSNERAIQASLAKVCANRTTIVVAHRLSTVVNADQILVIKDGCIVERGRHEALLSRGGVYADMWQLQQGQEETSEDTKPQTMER
GSIS activator – GLuc luminescence reporter in INS-1E cells, primary screen for activators of glucose-dependent secretion of insulin. INS-1E GLuc reporter insulin secretion, 2-3 h. activation, % at 16.6 µM. 370,000 compounds, 0.61% hits. AID 743287;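 active = lowest replicate activation of at least 40%, so every replicate reaches that level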
ABCB6 blocker 1 – blocks the human ABCB6 transporter; ratio response (% of DMSO), % at 10 µM; 700 tested, under 10 active; K562-ABCB6 porphyrin accumulation, flow cytometry, 1 h; active compounds read low; shares compounds with ABCB6 inh MLPCN;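 active = repeat-averaged ratio response below 75% of DMSO, the collection mean minus 3 SD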;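 also: median porphyrin fluorescence at 575 nm with 488 nm excitation from mitochondria; lower ratio means less porphyrin signal so ABCB6 inhibition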
K562 vector FC – counter-screen for ABCB6 inhibitors: effect in vector-only K562 cells. AID 624484. 25 tested, under 10 active. K562 empty-vector cells, flow cytometry fluorescence, 1 h. shares compounds with ABCB6 inh MLPCN. percent response (fluorescence), % at 100 µM;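 active = compounds whose half-maximal effective concentration is below 100 µM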
Of the large screens only hits and unclear results are named; the others gave an inactive call (follow-up assays come after a bar, where shown).

C[C@@H]1CN([C@@H](C)CO)C(=O)Cc2cc(NC(=O)Cc3cn(C)c4ccccc34)ccc2O[C@H]1CN(C)S(=O)(=O)c1ccc(Cl)cc1	none (no result: hiPSC survival, CendR NRP1 mod, ARNT-TACC3 inh, ABCB6 inh MLPCN)
CN(CC(=O)Nc1ccc(F)cc1)C(=O)COC(=O)COc1ccc(C#N)cc1	ABCB6 inh MLPCN 68.0 | ABCB6 blocker 1 inactive
Cc1ccc(F)c(S(=O)(=O)NC(=O)C2(C)CCN2C(=O)Cc2ccccc2Cl)c1 (stereo not given)	none (no result: ARNT-TACC3 inh, GSIS activator) | ABCB6 blocker 1 inactive
C#Cc1ccc([C@H]2C=C(C(=O)Nc3ccccc3)O[C@@H](OCCCCO)C2)cc1	none (no result: hiPSC survival, CendR NRP1 mod, ABCB6 inh MLPCN, GSIS activator)
Cc1ccccc1-c1ccc(/C=C2/SC(N3CCOCC3)=NC2=O)o1	none
O=C(Nc1ccc(Cn2cccn2)cc1)c1ccc(COc2ccc(Br)cc2)cc1	ABCB6 inh MLPCN 72.0 | ABCB6 blocker 1 inactive
COc1ccc(CN(C)C[C@H]2OCCCC[C@H](C)Oc3ccc(NC(=O)Nc4c(C)noc4C)cc3C(=O)N([C@H](C)CO)C[C@@H]2C)cc1	none (no result: hiPSC survival, CendR NRP1 mod, ABCB6 inh MLPCN)
COc1ccccc1N(C)S(=O)(=O)c1ccc(C(=O)N2CCCC(C(F)(F)F)C2)cc1 (stereo not given)	ABCB6 inh MLPCN 74.0 (no result: GSIS activator) | ABCB6 blocker 1 inactive
O=c1c2c(nc(NCCO)n1CC1CCCCC1)-c1ccccc1CC21CCCC1	ABCB6 inh MLPCN 61.0 (no result: GSIS activator) | ABCB6 blocker 1 inactive
CCN1C(=O)/C(=C2\SC(=S)N(CCCOC)C2=O)c2ccccc21	none (no result: GSIS activator)
Cc1cccc(N2CCN(C(=O)CCN3C(=O)C4C5C=CC(C5)C4C3=O)CC2C)c1 (stereo not given)	ABCB6 inh MLPCN 67.0 (no result: ARNT-TACC3 inh) | ABCB6 blocker 1 inactive
N/C(=N\OC(=O)COc1ccc(Br)cc1)c1ccncc1	none (no result: ARNT-TACC3 inh)
O=C1N[C@@H](Cc2ccccc2)COCc2cnnn2CC[C@@H]1Cc1ccc(-c2ccccc2)cc1	none (no result: hiPSC survival, CendR NRP1 mod, ARNT-TACC3 inh, ABCB6 inh MLPCN)
COc1ccccc1C1CCN(Cc2cccc3ccccc23)CC1	ABCB6 inh MLPCN 68.0 | ABCB6 blocker 1 inactive
O=[N+]([O-])c1ccc(OCCn2cncn2)cc1	ABCB6 inh MLPCN 63.0 | ABCB6 blocker 1 inactive
CCc1cccc(NC(=O)c2sc3nc4n(c(=O)c3c2C)CCC4)c1	none | ABCB6 blocker 1 inactive
O=C(NCc1ccco1)c1c2c(nc3ccccc13)CCC2	ABCB6 inh MLPCN 74.0 (no result: GSIS activator) | ABCB6 blocker 1 inactive
CCCC(C(=O)NC1CCCC1)N(Cc1ccccc1)C(=O)c1snc(C(N)=O)c1N (stereo not given)	ABCB6 inh MLPCN 67.0 | ABCB6 blocker 1 inactive
Cc1ccc2nc(CSc3nnc(Cc4cccs4)n3C3CCCCC3)cc(=O)n2c1	ABCB6 inh MLPCN 66.0 (no result: GSIS activator) | ABCB6 blocker 1 inactive
COc1ccc(NC(=O)CN2CCC(NC(=O)C3CCCCC3)CC2)cc1	ABCB6 inh MLPCN 68.0 (no result: GSIS activator) | ABCB6 blocker 1 inactive
COc1ccc(C(=O)OCC(=O)Nc2cc(C)c(C)cc2[N+](=O)[O-])cc1	ABCB6 inh MLPCN 57.0 (no result: ARNT-TACC3 inh) | ABCB6 blocker 1 inactive
CC1(C(=O)NS(=O)(=O)c2ccc(F)cc2F)CCN1C(=O)Cc1cc(F)ccc1F (stereo not given)	none (no result: ARNT-TACC3 inh)
CN(C)c1ccc(NC(=O)CSc2nnc(C3CCCCC3)n2N)cc1	ABCB6 inh MLPCN 12.0 (no result: GSIS activator) | ABCB6 blocker 1 inactive
CC1(C)Cn2c(nnc2-c2ccccc2)S1	ABCB6 inh MLPCN 74.0 (no result: GSIS activator) | ABCB6 blocker 1 inactive
COc1ccccc1CNC(=O)COC(=O)COc1ccccc1F	ABCB6 inh MLPCN 74.0 | ABCB6 blocker 1 inactive
O=C(/C=C/c1ccc([N+](=O)[O-])cc1)c1ccco1	none
COC(=O)c1ccc(NC(=O)c2nc(S(=O)(=O)Cc3cccc(C)c3)ncc2Cl)cc1	ABCB6 inh MLPCN 41.0 | ABCB6 blocker 1 inactive
Cn1nc(-c2ccccc2)c(CO)c1Oc1ccc(F)cc1	ABCB6 inh MLPCN 69.0 | ABCB6 blocker 1 inactive
O=C(Nc1ccccc1)N[C@@H]1CC[C@@H](CCNS(=O)(=O)c2ccccc2F)O[C@H]1CO	none (no result: hiPSC survival, CendR NRP1 mod, ABCB6 inh MLPCN)
COCC(C)N1CCC(n2nccc2NC(=O)CCOc2ccccc2)CC1 (stereo not given)	none
Cc1ccc(OCCNc2ccc(S(=O)(=O)N3CCCC3)cn2)cc1	none
CC(=O)Nc1ccc(-c2ccnc3c2CC(C(=O)Nc2cccc(OC(F)(F)F)c2)O3)cc1 (stereo not given)	ABCB6 inh MLPCN 74.0 (no result: ARNT-TACC3 inh, GSIS activator) | ABCB6 blocker 1 inactive
CCOC(=O)c1ccc(NC(=O)c2sc3nc4n(c(=O)c3c2C)CCC4)cc1	none
COC(=O)c1ccccc1NC(=O)c1noc2c1CC(C(C)(C)C)CC2 (stereo not given)	ABCB6 inh MLPCN 69.0 (no result: GSIS activator) | ABCB6 blocker 1 inactive
O=C(NCc1ccncc1)c1cccc(S(=O)(=O)NCc2ccccc2)c1	none
CC1Cc2ccccc2N1C1=NS(=O)(=O)c2ccccc21 (stereo not given)	ABCB6 inh MLPCN 73.0 | ABCB6 blocker 1 inactive
Cc1ccc(C(=O)N2CCCCC2)cc1NC1=C(Cl)C(=O)N(Cc2ccccc2)C1=O	none
CC(CNC(=O)c1ccc(C#N)cc1)NC(=O)c1ccc(C#N)cc1 (stereo not given)	ABCB6 inh MLPCN 73.0 | ABCB6 blocker 1 inactive
CC(C)NC(=O)N(C)C[C@@H]1Oc2ccc(NS(=O)(=O)c3cccs3)cc2C(=O)N([C@H](C)CO)C[C@H]1C	none (no result: hiPSC survival, CendR NRP1 mod, ARNT-TACC3 inh, ABCB6 inh MLPCN)
C[C@@H]1CN([C@@H](C)CO)C(=O)c2cc(NS(C)(=O)=O)ccc2O[C@@H]1CN(C)Cc1ccc(Cl)c(Cl)c1	none (no result: hiPSC survival, CendR NRP1 mod, ABCB6 inh MLPCN)
Cc1noc(C)c1S(=O)(=O)N(C)C[C@@H]1Oc2ccc(NC(=O)CCCCCC(=O)Nc3ccccc3N)cc2CC(=O)N([C@@H](C)CO)C[C@H]1C	none (no result: hiPSC survival, CendR NRP1 mod, ARNT-TACC3 inh, ABCB6 inh MLPCN)
COc1ccnc(Oc2ccccc2)c1C(=O)N/C=N/OCc1ccccc1	none
Cc1ccc(O)c(NC2=C(Cl)C(=O)N(Cc3ccccc3)C2=O)c1	ABCB6 inh MLPCN 74.0 | ABCB6 blocker 1 inactive
CC(=O)Nc1ccc(NC(=O)c2nc(S(=O)(=O)Cc3cccc(C)c3)ncc2Cl)cc1	ABCB6 inh MLPCN 67.0 | K562 vector FC inactive
Cc1ccc2[nH]c(=O)c(CN(Cc3cccs3)Cc3nnnn3Cc3ccccc3)cc2c1	ABCB6 inh MLPCN 40.0 | ABCB6 blocker 1 inactive
O=C(Nc1cccc(C(F)(F)F)c1)C1Cc2c(-c3ccccc3Oc3ccccc3)ccnc2O1 (stereo not given)	none (no result: ARNT-TACC3 inh) | ABCB6 blocker 1 inactive
c1ccc(-c2nc3ccccc3nc2-c2ccccn2)nc1	none
O=C1CN(S(=O)(=O)Cc2ccccc2)C[C@@H]2[C@H](c3ccc(C#CC4CC4)cc3)[C@@H](CO)N12	none (no result: hiPSC survival, CendR NRP1 mod, ARNT-TACC3 inh, ABCB6 inh MLPCN)
Cc1ccccc1S(=O)(=O)NC(=O)C1(C)CCN1C(=O)CCc1ccc(Cl)cc1Cl (stereo not given)	none (no result: ARNT-TACC3 inh) | ABCB6 blocker 1 inactive
